Experimental findings from PubChem BioAssay (NCATS) are described below.

Records with an inconclusive call do not appear. Calls of active or inactive are those of the source. Calls come from the whole dose curve.

Experiment [1] can be described thus: qHTS drug screen for cell cycle checkpoint inhibitors in PARPi-resistant BRCA-mutant ovarian cancer cell lines. (AID 1963452). To be noted: PEO1/OlaR viability, CellTiter-Glo luminescence, 96 h, stronger effect = lower value. In outline:
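PEO1, PEO4 and PEO1/OlaR ovarian cancer cells, 600 per well, exposed 96 h at 37C to a dilution series. Viability read by CellTiter-Glo luminescence, normalized to DMSO and empty wells; activity summarized as Z-AUC.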
(qHTS replaces the single test concentration by a dilution series.)

The nature of experiment [2]: qHTS for identification of novel therapeutic agents for treatment of microphthalmiaassociated transcription factor (MiT) renal cell carcinoma (RCC) (AID 1963991). Conditions: CellTiter-Glo, 48 h, stronger effect = lower value. Put shortly: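 Viability of three TFE3-fusion renal carcinoma lines measured by CellTiter-Glo after 48 h treatment with each of 1912 compounds at 11 concentrations. Responses scaled between DMSO (100%) and empty wells (0%) before curve fitting.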

Setting [3] is: measured here: PEO1 parental Z-AUC.

In the case of `O=c1[nH]c(-c2ccc(C(F)(F)F)cc2)nc2c1CSCC2`, the Z-AUC is 0.604 (inactive) in experiment [1], 0.431 in experiment [1] (setting [3]) and 0.432 in experiment [1] (measured here: PEO4 Z-AUC).

For the compound `OC[C@H](Cc1ccccc1)Nc1nc(Oc2ccc3c(c2)CCC3)nc2c1ncn2Cc1ccc(-c2ccccc2)cc1`, the Z-AUC in experiment [1] is 0.712 (inactive); in experiment [1] (setting [3]), 0.249; in experiment [1] (measured here: PEO4 Z-AUC), 0.323.

As for `Nc1nccc(-c2ccc3noc(-c4ccc(Cl)cc4)c3c2)n1`, the Z-AUC was 0.305 (inactive) in experiment [1], 0.344 in experiment [1] (setting [3]) and 0.149 in experiment [1] (measured here: PEO4 Z-AUC).

As to `Cc1c(CCOc2ccc(C(=O)O)cc2)c2cc(Cl)ccc2n1C(c1ccccc1)c1ccccc1`, the Z-AUC in experiment [1] was 0.749 (inactive); in experiment [1] (setting [3]) it was 1.16; in experiment [1] (measured here: PEO4 Z-AUC) it was 0.896.

For the compound `CS(=O)(=O)c1ccc(C(=O)Nc2ccc(Cl)c(-c3ccccn3)c2)c(Cl)c1`, the results for the Z-AUC in experiment [1], in experiment [1] (setting [3]) and in experiment [1] (measured here: PEO4 Z-AUC) were 0.211 (inactive), -0.252 and -0.353, respectively.

Regarding `Cc1ccnc(NS(=O)(=O)c2ccc(NC(=O)Nc3ccc(S(=O)(=O)Nc4nccc(C)n4)cc3)cc2)n1`, the Z-AUC in experiment [1] is -1 (inactive); in experiment [1] (setting [3]), -0.318; in experiment [1] (measured here: PEO4 Z-AUC), 0.813.

Turning to `Cc1csc(NC(=O)c2sc3nc4c(c(C(F)(F)F)c3c2N)CCC4)n1`, the Z-AUC was 0.359 (inactive) in experiment [1], 0.125 in experiment [1] (setting [3]) and 0.375 in experiment [1] (measured here: PEO4 Z-AUC).

Regarding `COc1cc2c(cc1OC)CN(CCc1ccc(NC(=O)c3cccc4c(=O)c5cccc(OC)c5[nH]c34)cc1)CC2`, the values for the Z-AUC in experiment [1], in experiment [1] (setting [3]) and in experiment [1] (measured here: PEO4 Z-AUC) were 1.13 (inactive), 0.952 and 0.963, respectively.

On to `CC[C@@H](C)[C@H](NC(=O)[C@H](CC1CCCCC1)NC(=O)c1ccno1)C(=O)N1CCC2(CCc3ccccc32)CC1`, for which the Z-AUC in experiment [1] was -0.29 (inactive); in experiment [1] (setting [3]) it was -0.177; in experiment [1] (measured here: PEO4 Z-AUC) it was -0.471.

For the compound `CC1(C)Cc2c(-c3ccccc3)c(-c3ccc(Cl)cc3)c(CC(=O)O)n2C1`, the Z-AUC is 0.0211 (inactive) in experiment [1], 0.818 in experiment [1] (setting [3]) and 0.66 in experiment [1] (measured here: PEO4 Z-AUC).

As to `CN(C)C(=O)c1ccc(S(=O)(=O)c2ccc(NC(=O)[C@@](C)(O)C(F)(F)F)c(Cl)c2)cc1`, the values for the Z-AUC in experiment [1], in experiment [1] (setting [3]) and in experiment [1] (measured here: PEO4 Z-AUC) were 0.422 (inactive), -0.221 and 0.763, respectively.

Take `CNC(=O)c1ccccc1Sc1ccc2c(/C=C/c3ccccn3)n[nH]c2c1`: the Z-AUC in experiment [1] is 0.578 (inactive); in experiment [1] (setting [3]), 0.269; in experiment [1] (measured here: PEO4 Z-AUC) it was 0.241.

In the case of `COc1ccccc1[C@H](c1cccc2ccccc12)[C@@](C)(C#N)C(=O)N1CCC(c2cccc(C(F)(F)F)c2)CC1`, the Z-AUC is 1.34 (inactive) in experiment [1], 1.15 in experiment [1] (setting [3]) and 1.29 in experiment [1] (measured here: PEO4 Z-AUC).

On to `COc1ccc2c3n(c(=NC(=O)c4cccnc4)nc2c1OC)CCN3`, for which the Z-AUC in experiment [1] was -0.738 (inactive); in experiment [1] (setting [3]), -0.328; in experiment [1] (measured here: PEO4 Z-AUC) it was -0.378.

Turning to `CC1(C)CNc2cc(NC(=O)c3cccnc3NCc3ccncc3)ccc21`, the Z-AUC in experiment [1] is 1.35 (inactive); in experiment [1] (setting [3]), 0.457; in experiment [1] (measured here: PEO4 Z-AUC) it was 0.272.

Take `CNC(=O)c1ccc(N2C(=S)N(c3ccc(C#N)c(C(F)(F)F)c3)C(=O)C2(C)C)cc1F`: the Z-AUC was 0.0364 (inactive) in experiment [1], 0.676 in experiment [1] (setting [3]) and 0.909 in experiment [1] (measured here: PEO4 Z-AUC).

Consider `Fc1ccc(Cl)cc1-c1nc(Nc2ccncc2)c2nccnc2n1`, for which the Z-AUC in experiment [1] was 0.985 (inactive); in experiment [1] (setting [3]) it was 1.18; in experiment [1] (measured here: PEO4 Z-AUC) it was 1.09.

For the compound `COc1c(Cl)cc2c([nH]c3cnccc32)c1NC(=O)c1cccnc1C`, the figures for the Z-AUC in experiment [1], in experiment [1] (setting [3]) and in experiment [1] (measured here: PEO4 Z-AUC) were 1.1 (inactive), 0.859 and 0.857, respectively.

As for `Cn1cc(-c2ccc3nnc(C(F)(F)c4ccc5ncccc5c4)n3n2)cn1`, the Z-AUC is -0.354 (inactive) in experiment [1], 0.00451 in experiment [1] (setting [3]) and 0.204 in experiment [1] (measured here: PEO4 Z-AUC).

`CCc1cc(Nc2nccc(-c3c(-c4ccc(OC)c(C(=O)Nc5c(F)cccc5F)c4)nc4ccccn34)n2)c(OC)cc1N1CCC(N2CCN(S(C)(=O)=O)CC2)CC1`: the Z-AUC in experiment [1] was -0.4 (inactive); in experiment [1] (setting [3]) it was -0.657; in experiment [1] (measured here: PEO4 Z-AUC) it was -0.933.

Take `O=C(c1cc(Cc2n[nH]c(=O)c3ccccc23)ccc1F)N1CCN(C(=O)C2CC2)CC1`: the Z-AUC in experiment [1] was 0.491 (inactive); in experiment [1] (setting [3]), -0.378; in experiment [1] (measured here: PEO4 Z-AUC), 0.0684.

On to `S=C(NCc1ccc2c(c1)OCO2)N1CCN(c2ncnc3c2oc2ccccc23)CC1`, for which the Z-AUC in experiment [1] was -0.165 (inactive); in experiment [1] (setting [3]), -1.16; in experiment [1] (measured here: PEO4 Z-AUC) it was 0.0465.

Take `CC(=O)NC(C)c1ccc(Oc2ccc(OC(C)C)cc2)cc1` (stereo unspecified): the results for the Z-AUC in experiment [1], in experiment [1] (setting [3]) and in experiment [1] (measured here: PEO4 Z-AUC) were 0.0363 (inactive), 0.0694 and -0.363, respectively.

As for `Cc1ccc(-n2nc(C(C)(C)C)cc2NC(=O)Nc2ccc(OCCN3CCOCC3)c3ccccc23)cc1`, the Z-AUC in experiment [1] was 0.154 (inactive); in experiment [1] (setting [3]) it was 0.786; in experiment [1] (measured here: PEO4 Z-AUC) it was 0.35.

For the compound `COc1ccc(-c2ccc3c(N4CCOCC4)nc(N4C[C@@H](C)O[C@@H](C)C4)nc3n2)cc1CO`, the Z-AUC in experiment [1] was 1.56 (inactive); in experiment [1] (setting [3]), 1.12; in experiment [1] (measured here: PEO4 Z-AUC) it was 1.19.

As to `CCC(=O)N[C@H]1CC[C@H](C(=O)N(C)c2ccc(-c3nc4ccccc4o3)cc2)C1`, the figures for the Z-AUC in experiment [1], in experiment [1] (setting [3]) and in experiment [1] (measured here: PEO4 Z-AUC) were -0.0495 (inactive), -0.000542 and 0.214, respectively.

On to `C[C@@H]1CN(Cc2ccc(F)cc2)[C@@H](C)CN1C(=O)c1cc2c(C(=O)C(=O)N(C)C)cn(C)c2cc1Cl`, for which the Z-AUC in experiment [1] is 0.142 (inactive); in experiment [1] (setting [3]), 0.03; in experiment [1] (measured here: PEO4 Z-AUC), 0.299.

Regarding `COc1cc(Nc2ncc3c(n2)-c2ccc(Cl)cc2C(c2c(F)cccc2OC)=NC3)ccc1C(=O)O`, the Z-AUC in experiment [1] is -0.756 (inactive); in experiment [1] (setting [3]) it was -0.991; in experiment [1] (measured here: PEO4 Z-AUC), -1.47.

In the case of `C[C@]1(c2nc3c(C(N)=O)cccc3[nH]2)CCCN1`, the values for the Z-AUC in experiment [1], in experiment [1] (setting [3]) and in experiment [1] (measured here: PEO4 Z-AUC) were 0.745 (inactive), 0.586 and 0.314, respectively.

With `CCN(c1ccccc1)c1cc(NC)[n+](C)c(C)n1`, the Z-AUC in experiment [1] is 1.35 (inactive); in experiment [1] (setting [3]), 1.27; in experiment [1] (measured here: PEO4 Z-AUC), 1.04.

Consider `CCCS(=O)(=O)Nc1ccc(F)c(C(=O)c2c[nH]c3ncc(Cl)cc23)c1F`, for which the figures for the Z-AUC in experiment [1], in experiment [1] (setting [3]) and in experiment [1] (measured here: PEO4 Z-AUC) were -0.11 (inactive), 0.791 and 0.927, respectively.

Take `CCCCCCCc1ccc(CCc2cccc(O)c2C(=O)O)cc1`: the figures for the Z-AUC in experiment [1], in experiment [1] (setting [3]) and in experiment [1] (measured here: PEO4 Z-AUC) were 1.13 (inactive), 0.41 and 0.518, respectively.

`C[C@H](NC(=O)Cc1cc(F)cc(F)c1)C(=O)N[C@@H]1C(=O)N(C)c2ccccc2-c2ccccc21`: the Z-AUC was -0.379 (inactive) in experiment [1], -0.57 in experiment [1] (setting [3]) and -0.563 in experiment [1] (measured here: PEO4 Z-AUC).

Take `COc1ccc(C2=N[C@H](c3ccc(Cl)cc3)[C@H](c3ccc(Cl)cc3)N2C(=O)N2CCNC(=O)C2)c(OC(C)C)c1`: the figures for the Z-AUC in experiment [1], in experiment [1] (setting [3]) and in experiment [1] (measured here: PEO4 Z-AUC) were 0.858 (inactive), 0.454 and 1.13, respectively.

Take `COc1ccccc1-c1cccc(-c2c(O)c3cc(C#N)c(Cl)cc3[nH]c2=O)c1`: the Z-AUC in experiment [1] is 0.395 (inactive); in experiment [1] (setting [3]), 0.311; in experiment [1] (measured here: PEO4 Z-AUC) it was 0.381. Moreover, the z-score in experiment [2] (TFE3-RCC UOK109 viability, measured here: UOK109 Z-AUC) is 1.05; in experiment [2] (TFE3-RCC viability, measured here: UOK124 Z-AUC), -0.0424; in experiment [2] (TFE3-RCC viability, measured here: UOK145 Z-AUC) it was 0.756.

Consider `CN([C@@H](Cc1ccc(OS(=O)(=O)c2cccc3cnccc23)cc1)C(=O)N1CCN(c2ccccc2)CC1)S(=O)(=O)c1cccc2cnccc12`, for which the Z-AUC in experiment [1] was 1.57 (inactive); in experiment [1] (setting [3]) it was 1.54; in experiment [1] (measured here: PEO4 Z-AUC), 1.7.

As to `O=C1[C@H](Cc2ccc(O)cc2)N2C(=O)CCN(C(=O)NCc3ccccc3)[C@H]2CN1Cc1cccc2ccccc12`, the values for the Z-AUC in experiment [1], in experiment [1] (setting [3]) and in experiment [1] (measured here: PEO4 Z-AUC) were 0.428 (inactive), 0.318 and 0.0223, respectively.

With `CCOc1cc(C(=O)Nc2ccc(Cl)c(-c3nc4ccccc4[nH]3)c2)cc(OCC)c1OCC`, the Z-AUC in experiment [1] is -0.941 (inactive); in experiment [1] (setting [3]), 0.578; in experiment [1] (measured here: PEO4 Z-AUC) it was -0.467.

Consider `COc1ccc(CC2=NN3C([C@@H](CCc4ccccc4)[C@@H](C)O)=NC(C)C3C(=O)N2)cc1OC` (stereo partly specified), for which the Z-AUC is -0.34 (inactive) in experiment [1], 0.752 in experiment [1] (setting [3]) and 0.704 in experiment [1] (measured here: PEO4 Z-AUC).

Take `CCc1cncnc1N1CCN(Cc2nc3ccc(C(F)(F)F)cc3[nH]2)CC1`: the Z-AUC in experiment [1] was -0.0922 (inactive); in experiment [1] (setting [3]), -0.164; in experiment [1] (measured here: PEO4 Z-AUC), 0.451.

On to `CN(C)c1ccc(C2Nc3ccc4ccccc4c3C3=C2C(=O)CC(C)(C)C3)cc1Br` (stereo unspecified), for which the Z-AUC was -0.197 (inactive) in experiment [1], -0.276 in experiment [1] (setting [3]) and 0.333 in experiment [1] (measured here: PEO4 Z-AUC).
